Our source for the Potency and outcome values is PubChem BioAssay (Tox21).

The nature of test [1]: A CellTox Green Cytotoxicity Assay to monitor cytotoxicity in HEK293 cells - 32 hour (AID 1224881). Note: nearly all actives have a fitted effect of over 40% in size. Note: potency is the fitted concentration of half-maximal effect. In outline:
(§1)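 HEK293 cells, 600/well, were preincubated 5 hours and then exposed to compounds at 37 C for up to 40 hours. A cell-impermeant cyanine dye staining dead-cell DNA was read by fluorescence at 0, 8, 16, 24, 32 and 40 h time points.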

Test [2] in a line: A CellTox Green Cytotoxicity Assay to monitor cytotoxicity in HepG2 cells - 0 hour (AID 1224882). Note: nearly all actives have a fitted effect of over 35% in size. In a few lines: (§2)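 HepG2 cells, 600/well, preincubated 5 h with CellTox Green dye, then exposed to Tox21 compounds in DMSO at 37 C for up to 40 h. Dead-cell DNA fluorescence read at the indicated time point.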
A short description of test [3]: qHTS RealTime-Glo MT Cell Viability Assay in HepG2 cells - 16 hour (AID 1224885). Note: nearly all actives have a fitted effect of over 50% in size. Note: potency is the fitted concentration of half-maximal effect. In outline: (§3)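 HepG2 cells were seeded at 600 cells/well together with NanoLuc luciferase and a cell-permeant prosubstrate, preincubated 5 h at 37 C/5% CO2, then pin-dosed with compounds in DMSO. Nonlytic luminescence from viable cells was read at each time point.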
A short description of test [4]: qHTS RealTime-Glo MT Cell Viability Assay in HEK293 cells - 24 hour (AID 1224886). Note: top concentration of the series differs between compounds; nearly all actives have a fitted effect of over 50% in size. In a few lines: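 HEK293 cells were seeded at 600 cells/well together with NanoLuc luciferase and cell-permeant prosubstrate, preincubated 5 h at 37 C/5% CO2, then given compound in DMSO by pintool. Luminescence from viable-cell prosubstrate reduction was read repeatedly over 40 h.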
(qHTS replaces the single test concentration by a dilution series.)

A short description of test [5]: A CellTox Green Cytotoxicity Assay to monitor cytotoxicity in HEK293 cells - 16 hour (AID 1224888). Note: nearly all actives have a fitted effect of over 35% in size. In a few lines:
as §1

A short description of test [6]: A CellTox Green Cytotoxicity Assay to monitor cytotoxicity in HepG2 cells - 8 hour (AID 1224890). Note: nearly all actives have a fitted effect of over 45% in size. Note: potency is the fitted concentration of half-maximal effect. In outline: as §2
Test [7] is described as follows: qHTS assay to identify small molecule antagonists of the estrogen receptor alpha (ER-alpha) signaling pathway using the BG1 cell line in the presence of 0.1 nM 17-beta-estradiol - cell viability counter screen (AID 1259241). Note: nearly all actives have a fitted effect of over 40% in size. Note: potency is the fitted concentration of half-maximal effect. In outline: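 Cells were plated and left 24 hr, compounds in DMSO were pinned in, 17beta-estradiol was added to 0.1 nM final, and after 22 hr CellTiter-Fluor reagent was added for 30 min before fluorescence was read.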

A short description of test [8]: qHTS assay to identify small molecule antagonists of the androgen receptor (AR) signaling pathway using the MDA cell line in the presence of 0.5 nM R1881 - cell viability counter screen (AID 1259242). Note: nearly all actives have a fitted effect of over 45% in size. Note: potency is the fitted concentration of half-maximal effect. In a few lines: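 MDA-kb2 cells (MMTV-luciferase, AR/GR responsive) were treated with compounds plus 0.5 nM R1881 (final) for 16 hr at 37C, 0% CO2. Viability was then read in the same wells as live-cell protease fluorescence (CellTiter-Fluor, 30 min).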

The nature of test [9]: qHTS assay to identify small molecule HDAC inhibitors (AID 1259364). Note: top concentration of the series differs between compounds; nearly all actives have a fitted effect of over 45% in size. In outline:
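Wild-type HCT-116 cells, plated overnight at 37 C, exposed to compounds 2 hr at 37 C; luminogenic HDAC-Glo substrate then added 30 min at room temperature. Luminescence reports relative endogenous class I/II HDAC activity.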

Test [10] in a line: qHTS assay to identify small molecule HDAC inhibitors - cell viability counter screen (AID 1259365). Note: series mostly up to about 92 µM; nearly all actives have a fitted effect of over 50% in size. In a few lines: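 Counter screen in wild-type HCT-116 cells: compounds dissolved in DMSO are pin-transferred onto overnight-plated cells and left 2hr at 37C. ATP-based CellTiter-Glo luminescence then measures viable cells.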
The nature of test [11]: qHTS assay to identify small molecule agonists of the sonic hedgehog signaling (Shh) pathway - cell viability counter screen (AID 1259366). Note: nearly all actives have a fitted effect of over 50% in size. Note: potency is the fitted concentration of half-maximal effect. In a few lines: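 Cells are plated at 2,000 per well and left 4hr at 37C, 5% CO2 before compound addition. After 23hr of treatment, CellTiter-Fluor reagent is added for 1hr at 37C and fluorescence is measured.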
Test [12] in a line: qHTS assay to identify small molecule antagonists of the sonic hedgehog signaling (Shh) pathway - cell viability counter screen (AID 1259367). Note: nearly all actives have a fitted effect of over 55% in size. Note: potency is the fitted concentration of half-maximal effect. In a few lines: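 After a 4 hr settling period, 3T3 Gli1-Luc cells were treated with DMSO-dissolved chemicals and conditioned medium, kept 24 hr at 37C in 5% CO2, and assayed for viability by CellTiter-Fluor fluorescence following 1 hr reagent incubation.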

The nature of test [13]: qHTS assay to identify small molecule agonists of the sonic hedgehog signaling (Shh) pathway (AID 1259368; calls by dose curve;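 note: NIH/3T3-derived 3T3Gli1-Luc cells carrying a stable Gli1-driven firefly luciferase reporter; series mostly up to about 92 µM; nearly all actives have a fitted effect of over 15% in size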). In outline: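 NIH/3T3-derived 3T3Gli1-Luc cells with stably integrated Gli1-driven firefly luciferase, 2,000 cells/well, compounds added after 4 hr. Incubated 24 hr at 37C, 5% CO2; luminescence read after 30 min with luciferase reagent at room temperature.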
The nature of test [14]: A CellTox Green Cytotoxicity Assay to monitor cytotoxicity in HEK293 cells - 8 hour (AID 1224884). Note: nearly all actives have a fitted effect of over 35% in size. In outline: as §1
A short description of test [15]: qHTS RealTime-Glo MT Cell Viability Assay in HEK293 cells - 8 hour (AID 1224887). Note: nearly all actives have a fitted effect of over 50% in size. Note: potency is the fitted concentration of half-maximal effect. In outline: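 600 cells/well were plated with the nonlytic NanoLuc/prosubstrate reagent, pre-incubated 5 h, then given 23 nL of compound in DMSO. Incubation at 37 C for 40 h, with luminescence from viable-cell-reduced substrate read repeatedly from 0 h.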
The nature of test [16]: qHTS RealTime-Glo MT Cell Viability Assay in HepG2 cells - 0 hour (AID 1224889). Note: nearly all actives have a fitted effect of over 50% in size. In a few lines: as §3
The target in test [17] is Estrogen receptor (Homo sapiens) (UniProt P03372). The experiment in a line: qHTS assay to identify small molecule antagonists of the estrogen receptor alpha (ER-alpha) signaling pathway using the BG1 cell line in the presence of 0.1 nM 17-beta-estradiol (AID 1259244). Note: nearly all actives have a fitted effect of over 50% in size. In a few lines: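 VM7Luc4E2 cells (endogenous full-length ER-alpha, 4×ERE-luciferase), kept 5 days in phenol red-free, charcoal-stripped FBS medium; 4,000 cells/well. Compounds added with 0.1 nM (final) 17beta-estradiol, 22 hr at 37C; luminescence read with ONE-Glo after 30 min.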

The nature of test [18]: qHTS assay to identify small molecule phospholipidosis (PLD) inducers (AID 1259344; active = well fitted curve in the direction sought with a large enough effect; an effect the other way counts as inactive or inconclusive). In a few lines: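 HepG2 cells grown on collagen I take up LipidTOX Red while exposed to compound for 24 h; after fixation they are imaged at 20x and pit metrics are extracted.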
Test [19] can be described thus: A CellTox Green Cytotoxicity Assay to monitor cytotoxicity in HepG2 cells - 32 hour (AID 1224883). Note: nearly all actives have a fitted effect of over 50% in size. In outline: as §2

Inconclusive results are not listed. Activity calls are given as the source filed them. Unless noted, calls come from the whole dose curve; as a rule, active = well fitted curve in the direction sought with a large enough effect in the repeat runs; inconclusive = weak or mixed curves; inactive = no such curve, though single readings can be large; an effect the other way counts as inactive or inconclusive.

Estrogen receptor (Homo sapiens), sequence (P03372 whole entry, looked up): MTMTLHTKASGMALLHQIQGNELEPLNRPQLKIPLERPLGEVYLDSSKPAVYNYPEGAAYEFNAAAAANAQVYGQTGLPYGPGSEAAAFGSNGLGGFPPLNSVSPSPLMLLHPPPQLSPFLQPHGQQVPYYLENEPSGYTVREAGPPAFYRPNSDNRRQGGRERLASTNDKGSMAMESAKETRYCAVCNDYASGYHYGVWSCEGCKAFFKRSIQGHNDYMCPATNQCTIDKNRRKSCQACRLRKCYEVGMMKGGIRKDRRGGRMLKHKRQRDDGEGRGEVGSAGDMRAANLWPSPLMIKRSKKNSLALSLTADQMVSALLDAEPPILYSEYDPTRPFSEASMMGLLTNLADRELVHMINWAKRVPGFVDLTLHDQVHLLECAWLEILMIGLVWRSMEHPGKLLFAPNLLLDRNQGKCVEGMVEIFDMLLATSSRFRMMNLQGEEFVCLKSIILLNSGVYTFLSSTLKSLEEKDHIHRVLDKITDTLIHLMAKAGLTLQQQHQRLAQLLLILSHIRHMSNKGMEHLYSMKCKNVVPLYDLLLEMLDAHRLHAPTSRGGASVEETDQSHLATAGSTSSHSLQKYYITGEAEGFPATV

As for `CCCC[C@H]1CN(CC2CCOCC2)C(=O)OC12CCN(C1(C)CCN(C(=O)c3c(C)ncnc3C)CC1)CC2`, the Potency entry in test [1], in [2], in test [3], in test [4], in test [5] and in test [6] was “inactive” each time. The Potency entry in [7], in [8], in test [9], in [11] and in test [12] was “inactive” throughout. The compound was classed as inactive in test [10] and in test [13].
Take `O=C(O)COC(=O)Cc1ccccc1Nc1c(Cl)cccc1Cl`: the Potency result in [1], in test [2], in test [14], in [3], in [4] and in test [15] was “inactive” in each case. The Potency entry in test [5], in test [16], in test [7], in test [8], in test [17] and in [18] was “inactive” each time. The Potency entry in test [9], in test [11] and in [12] was “inactive” each time. The result in test [10] and in [13] was inactive.
As to `CC(Cc1cccc(C(F)(F)F)c1)NCCOC(=O)c1ccccc1` (stereo unspecified), the Potency in test [1] is 21.3 µM (active). The Potency result in test [2], in test [14], in test [3], in test [5], in test [16] and in test [7] was “inactive” throughout. Also, the Potency entry in test [8], in test [18], in [9], in test [11] and in test [12] was “inactive” in each case. Moreover, the call in test [13] was inactive.
Turning to `CCCCc1cc2ccccc2c(OCCN(C)C)n1`, in test [1], the Potency is 21.3 µM (active). Moreover, the Potency result in [2], in test [3], in test [5], in test [16], in [7] and in test [8] was “inactive” each time. For the same compound, the Potency entry in test [9], in [11] and in test [12] was “inactive” throughout. Further, the compound was classed as inactive in [10] and in test [13].
For the compound `NC(N)=NN=C(/C=C/c1ccc([N+](=O)[O-])o1)/C=C/c1ccc([N+](=O)[O-])o1`, the Potency in [1] was 8.49 µM (active); in test [3], 2.13 µM (active); in [15], 6.01 µM (active); in test [6], 9.52 µM (active); in test [7], 11.9 µM (active); in test [8], 6.68 µM (active). In addition, the Potency in test [11] and in test [12] was 2.37 µM (active) in each case. Further, the Potency result in test [2], in test [16], in [17], in test [18] and in [9] was “inactive” each time.
As for `CC(C)CCCCCCOC(=O)c1ccc(C(=O)OCCCCCCC(C)C)c(C(=O)OCCCCCCC(C)C)c1`, the Potency result in [1], in test [2], in test [14], in test [3], in [4] and in test [15] was “inactive” each time. For the same compound, the Potency result in [5], in test [16], in test [6], in test [7], in test [8] and in test [11] was “inactive” in each case. The outcome in test [10] and in test [13] was inactive.
With `COc1cc(C(C)(C)C)c(O)c(C(C)(C)C)c1`, in test [1], the Potency is 43.6 µM (active). Also, the Potency result in test [2], in test [14], in [4], in [16], in test [7] and in test [8] was “inactive” in each case. Besides, the Potency entry in test [9], in [11] and in [12] was “inactive” throughout. Further, the result in test [10] and in test [13] was inactive.
For `OCC1CC2CC1C1CCC(CO)C21` (stereo unspecified), the Potency result in [1], in test [19], in test [14], in test [3], in test [4] and in test [15] was “inactive” in each case. Further, the Potency entry in test [5], in test [16], in test [6], in test [7], in [8] and in test [17] was “inactive” throughout. Also, the Potency entry in test [9] and in test [11] was “inactive” each time. Further, the call in test [10] and in test [13] was inactive.
With `O=C(Cl)c1c(Cl)cccc1Cl`, the Potency result in [1], in test [19], in test [14], in test [3], in test [4] and in test [15] was “inactive” in each case. Also, the Potency entry in [5], in test [16], in [7], in test [8], in [17] and in [9] was “inactive” each time. Also, the Potency result in test [11] and in test [12] was “inactive” each time. The compound was classed as inactive in [13].
Take `NC(N)=N/N=C/c1c(Cl)cccc1Cl`: the Potency entry in [1], in test [14], in test [4], in [15], in [6] and in test [17] was “inactive” in each case. Also, the Potency entry in test [9] is “inactive”. Also, the call in [10] and in test [13] was inactive. Further, the Potency was 11.9 µM (active) in test [11] and 10.6 µM (active) in test [12].
